# Results published in the OligoGym collection.
# Target: ACAD10
# Assay: pooled miR-30 sensor sort-seq; sequence = guide strand
# Conditions: shRNA
# Note: reference of the scale not given here.
row,Sequence,sensor-assay potency score (higher = more potent)
1,TTCAGCTTTGGCTTTCTCCTTG,-0.097
2,TTCACAGAGATCAAGAACGTTA,0.0116
3,TACAGCTCTCTGACAGGTGGAG,-0.377
4,TTTCAGAGCAAAGTCTCCCAAA,-1.07
5,TTCGGTGCCATACCTCACCAGC,-0.906

# Target: ACAP2
# Assay: as above
# Conditions: shRNA
row,Sequence,sensor-assay potency score (higher = more potent)
1,TTTAACAAAGTTCTGAAGCTGT,0.177
2,TACTTCTGACTGAACTTTGGGC,0.208
3,TATATTCTAACTTAGAATCATC,-0.946
4,TATCCTTCCATAACTATGCCAT,-0.0646
5,TAATCTGAAGCACATAATCGAG,-1.42
6,TTATTCTGTATTGAAAACCAGC,-0.889
7,TAAATCTAGACTGAACTTCTGT,0.683
8,TGATTGAAGAACATTAATCTGA,0.0917
9,TAACTTAGAATCATCACTGGAG,0.563
10,TTTAGCTGTATACATTAGGGGG,-0.7
11,TTTAGGATTTCTGATCTCCTTT,-0.154
12,TTTGGTTGACATTAGCACCATT,-0.325

# Target: ACBD3
# Assay: as above
# Conditions: shRNA
row,Sequence,sensor-assay potency score (higher = more potent)
1,TTGCTGTGCAAGCTGGACTTGA,-0.769
2,TAACTGACATCATATTACTTGG,-0.575
3,TAAAGCTGCCATTATCTGCTGC,-0.101
4,TAGTAGACTGATTTTGACCGCC,0.374
5,TTTTTCTTTGAAGAAGCGCAGT,-0.812
6,TTTCTCTTCACAACCGATGTTT,-0.314
7,TTAACTGACATCATATTACTTG,0.151
8,TTCTTTTGGTCCATTCTCCAGG,-0.756
9,TTAAATGTCATCTTCTGCCCAA,0.233
10,TTGAAGTCTTTGATCTGAGGTC,-0.0448
11,TATTACTTGGTACAGTTGCATT,-1.49
12,TCTTCTTCTATCCGTCTCCTTT,-0.731

# Target: ACCN2
# Assay: as above
# Conditions: shRNA
row,Sequence,sensor-assay potency score (higher = more potent)
1,TGAACTTATAGGTATCAGGATG,-1.02
2,TCGGTCGTAGAACTCACGCATG,-0.983
3,ATAGCGTGTGAAGACCACCTTG,-0.485
4,TTGGCTAAAGCGGAACTCGTTG,-0.0624
5,TTTTCCTCGTCGGCACAGCTTG,-1.19
6,TGAACGTGTAGCACTTTCCATA,-0.947
7,TCGTTGAGGTTGCACAGCGTGA,-1.57
8,TAGCACTTTCCATAGCGTGTGA,-0.16
9,TGGATCTGCACTTTGATGCCTG,-0.178
10,TTGAAGTCTTCAGCGCTGCAGA,-0.498
11,TTCATCCTGACTATGGATCTGC,0.145
